The panel holds about 83,000 compounds, 20% with a hit somewhere; the sample as a whole holds those more often.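 Interpretation: 100, growth as untreated; towards 0, rising growth inhibition; 0, no net growth; 0 to -100, cell death. Compounds scoring below 10 were considered active.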 Values without a mark were called inactive. Activity calls are given as the source filed them.
What was measured:
Test in all cases: NCI-60 one-dose screen, 48 h (100 = growth as untreated, 0 = no growth, -100 = all killed)
HCT-15 colon = details: 10 µM unless noted
HT29 colon = details: 10 µM unless noted
SNB-75 CNS = details: 10 µM unless noted
SNB-19 CNS = details: 10 µM unless noted
U251 CNS = details: 10 µM unless noted
PC-3 prostate = details: 10 µM unless noted
SK-MEL-5 melanoma = details: 10 µM unless noted
UACC-62 melanoma = details: 10 µM unless noted
LOX IMVI melanoma = details: 10 µM unless noted
SK-MEL-28 melanoma = details: 10 µM unless noted
EKVX NSCLC = details: 10 µM unless noted
SN12C renal = details: 10 µM unless noted
UO-31 renal = details: 10 µM unless noted
TK-10 renal = details: 10 µM unless noted
ACHN renal = details: 10 µM unless noted
CAKI-1 renal = details: 10 µM
A498 renal = details: 10 µM unless noted
CCRF-CEM leukemia = details: 10 µM unless noted
SK-MEL-2 melanoma = details: 10 µM unless noted
MOLT-4 leukemia = details: 10 µM unless noted

SMILES | growth (HCT-15 colon) | growth (HT29 colon) | growth (SNB-75 CNS) | growth (SNB-19 CNS) | growth (U251 CNS) | growth (PC-3 prostate) | growth (SK-MEL-5 melanoma) | growth (UACC-62 melanoma) | growth (LOX IMVI melanoma) | growth (SK-MEL-28 melanoma) | growth (EKVX NSCLC) | growth (SN12C renal) | growth (UO-31 renal) | growth (TK-10 renal) | growth (ACHN renal) | growth (CAKI-1 renal) | growth (A498 renal) | growth (CCRF-CEM leukemia) | growth (SK-MEL-2 melanoma) | growth (MOLT-4 leukemia)
COc1cc2c3c(n(CCCNC4CCCCC4)c(=O)c2cc1OC)-c1cc2c(cc1C3=O)OCO2 | -68.7% (active) | -69.2% (active) | 80.6% | 2.72% (active) | -91.1% (active) | -83.6% (active) | 97.2% | 81% | -76.7% (active) | 97% | -65.3% (active) | -70.3% (active) | 84.5% | -95% (active) | -6.15% (active) | 73.9% | 86.2% | -25.3% (active) | – | –
O=c1[nH]c2cc(Cl)ccc2n1C1CCN(c2ccc3nnc(Cl)n3n2)CC1 | 96.5% | 93.2% | 73.1% | 92.6% | 99.2% | 82% | 91.6% | 75.8% | 99.1% | 91.1% | – | 95.3% | -30.9% (active) | 92.9% | 88.2% | 78.6% | 61.5% | 89% | 93.1% | 101%
Cn1cc(-c2nn3c(=O)cc(-c4ccccc4)nc3s2)c2cc(F)ccc21 | 29.6% | 33.3% | 30.9% | 65.6% | 48.5% | 34.8% | 43.8% | 33.9% | 59.3% | 45.2% | 64.3% | 69.6% | 57.1% | 85.6% | 37.7% | 31.6% | 62.5% | 52.8% | – | –
CCN1C(=O)N(CC)C2SC(N/N=C/c3cccs3)=NC21 (centres undefined) | 14.8% | 1.59% (active) | 50.6% | 25.9% | 10.2% | 28.4% | -5.21% (active) | 36.7% | 8.77% (active) | 54.2% | – | 29.9% | – | 84.5% | 32.9% | 27.1% | -23% (active) | 17.8% | 13.5% | 13.3%
O=c1cc(-c2ccccc2)nc2sc(-c3c[nH]c4ccc(F)cc34)nn12 | 67.8% | 73.2% | -37.9% (active) | 77.5% | 57.9% | 64.9% | 69.8% | 68.1% | 72% | 67.7% | 52% | 56.6% | 20.3% | 50.9% | 30% | 60.5% | 88.8% | 88.4% | – | –
C=CCn1c(SCC(=O)Nc2cccc(C(=O)/C=C/c3cc(OC)c(OC)c(OC)c3)c2)nc2ccccc2c1=O | 11.6% | -23.4% (active) | 33.9% | 53.8% | 9.44% (active) | 51.6% | 82.5% | 48.8% | 10% | 83.8% | 78.2% | 41% | 49% | 112% | 45.7% | 44.2% | 75.6% | 9.12% (active) | – | –
COc1cnc2c(c1)C(=O)c1c-2n(CCCNCC2CC2)c(=O)c2cc(F)ccc12 | 0.625% (active) | -62.7% (active) | -7.63% (active) | 4.94% (active) | -50.4% (active) | 9.61% (active) | -82.8% (active) | -56.2% (active) | -59.4% (active) | 22.8% | 13.3% | 0.563% (active) | -81.7% (active) | -32.9% (active) | -62% (active) | -27.2% (active) | -31% (active) | -2.04% (active) | – | –
CCNCCCn1c2c(c3cc(OC)c(OC)cc3c1=O)C(=O)c1cc(OC)cnc1-2 | 22% | -60.9% (active) | 17.1% | 25.3% | -16.1% (active) | 46.5% | -18.2% (active) | 5.63% (active) | -8.19% (active) | 64.7% | 43.3% | 20.8% | 18% | 64.4% | 6.11% (active) | 18.3% | 15.8% | 8.89% (active) | – | –
COc1ccc([C@H]2[C@H](O)C(=O)N2c2cc(OC)c(OC)c(OC)c2)cc1O | 1.4% (active) | -18.4% (active) | 45.3% | 29% | 1.09% (active) | 8.59% (active) | 0.345% (active) | 27.9% | 17.1% | 62% | 51.2% | 24.6% | 32.6% | 81.1% | 28.1% | 28.9% | -16% (active) | 16.1% | – | –
O=c1cc(-c2ccccc2)nc2sc(-c3c[nH]c4ccc(Br)cc34)nn12 | 91.6% | 102% | 108% | 88.4% | 100% | 85.4% | 98.9% | 87.4% | 102% | 93.9% | 91.2% | 94.9% | 79.6% | 110% | 96.3% | 91.4% | 85.5% | 123% | – | –
C/C(=C(/c1ccc(O)cc1)c1ccc(OCCN2CCCCCC2)cc1)c1ccccc1 | -20.7% (active) | -8.88% (active) | 71.2% | 64.3% | 41.2% | 44.1% | 58.4% | 56.9% | 5.39% (active) | 21% | 59% | 57.2% | 29.4% | 92.6% | 58.7% | 39.2% | 74.6% | 60% | – | –
Cc1ccc(/C=C/c2nn3c(-c4ccco4)nnc3s2)cc1 | 96.1% | 103% | 108% | 92.6% | 101% | 98.4% | 98.4% | 90.7% | 105% | 94.1% | 108% | 107% | 85.6% | 87.9% | 99.9% | 86.8% | 89% | 98.9% | – | –
COCCOc1ccc(-c2csc(NC(=O)CN3CCN(CCO)CC3)n2)cc1NS(=O)(=O)c1cccc2c(N(C)C)cccc12 | 85% | -68.5% (active) | 88.6% | 62.2% | 49.1% | 76.1% | 86.5% | 80.5% | 11.8% | 30.8% | 80.5% | 81.1% | 65.3% | 107% | 85.8% | 92% | 79.4% | 46.3% | – | –
COc1cc2c3c(n(CCCNCC4CC4)c(=O)c2cc1OC)-c1cc2c(cc1C3=O)OCO2 | -72.2% (active) | -70.6% (active) | 66.8% | 42.3% | -95.7% (active) | 40% | 53.2% | 45.7% | -77.7% (active) | 89.7% | 66% | 44.6% | 49.8% | 72.5% | -73.1% (active) | -72.5% (active) | 68.6% | -9.44% (active) | – | –
CC[C@@](C)(NC(=O)C(C)(C)NC(=O)[C@@H](NC(=O)[C@@H]1CCCN1C(=O)C(C)(C)NC(=O)[C@H](CC(C)C)NC(=O)CNC(=O)C(C)(C)NC(=O)[C@@H](NC(=O)C(C)(C)NC(=O)[C@H](CCC(N)=O)NC(=O)[C@H](C)NC(=O)C(C)(C)NC(=O)[C@H](C)NC(=O)C(C)(C)NC(=O)[C@@H]1CCCN1C(=O)C(C)(C)NC(C)=O)C(C)C)C(C)C)C(=O)N[C@@H](CCC(N)=O)C(=O)N[C@@H](CCC(N)=O)C(=O)N[C@H](CO)Cc1ccccc1 | 98% [4.25 µM] | 17.4% [4.25 µM] | 3.47% [4.25 µM] (active) | 21% [4.25 µM] | 33.1% [4.25 µM] | 16.2% [4.25 µM] | -39.8% [4.25 µM] (active) | 47.5% [4.25 µM] | 4.55% [4.25 µM] (active) | 27.5% [4.25 µM] | 71.6% [4.25 µM] | 12.8% [4.25 µM] | – | 90% [4.25 µM] | 107% [4.25 µM] | – | 54.9% [4.25 µM] | 35.6% [4.25 µM] | -9.91% [4.25 µM] (active) | 8.53% [4.25 µM] (active)
Cn1cc(-c2nn3cc(-c4cccnc4)nc3s2)c2cc(F)ccc21 | 60% | 67.1% | 86.9% | 84.7% | 96.8% | 79.4% | 94.3% | 62.2% | 85.7% | 81.7% | 80.9% | 85.2% | 70.5% | 129% | 83.8% | 78.1% | 103% | 89.2% | – | –

Reference: PubChem BioAssay (NCI)
